# PubChem BioAssay (NCATS)
# Values without a mark were called inactive. Inconclusive results are not listed. A call without a number means that no potency is given here. Activity calls are given as the source filed them. Unless noted, calls come from the whole dose curve; as a rule, active = well fitted curve in the direction sought with a large enough effect; inconclusive = small, poorly fitted or top-dose-only effect, or another doubt; inactive = no such curve, though single readings can be large; an effect the other way counts as inactive or inconclusive.
# Experiments:
# [1] = Cell Viability - BJ (AID 421; calls by dose curve;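 note: potency is the fitted concentration of half-maximal effect; cells exposed to compound for 40 hours at 37 °C before readout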); settings: BJ fibroblast viability, qHTS
# How it was run: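 Quantitative HTS: ATP depletion in BJ cells after 40 hr compound exposure in complete culture medium, detected with CellTiter-Glo; AC50 from standard Hill fits.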
# [2] = Cell Viability - Jurkat (AID 426;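 active = dose-dependent loss of cell ATP signal giving a full or clear fitted curve, ranked by lower potency value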; note: potency is the fitted concentration of half-maximal effect); settings: qHTS
# How it was run: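 Seed 5000 Jurkat E6-1 cells/well; add compound; incubate 40 hr at 37 °C; add CellTiter-Glo; wait 20 min at room temperature; read luminescence. Fit concentration-response with Hill equation for AC50.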
# [3] = Cell Viability - Hek293 (AID 427;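 active = compounds whose dose-response curve shows a full or clear partial loss of cell viability, called from curve shape rather than a numeric limit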;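 note: potency is the fitted concentration of half-maximal effect; cells exposed to compound for 40 hours at 37 °C before reading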); settings: qHTS
# How it was run: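 AC50 values derive from Hill-modelled concentration-response of ATP-based luminescence, normalized between DMSO-only and 100 uM tamoxifen controls. Cells were exposed in complete culture medium for 40 hr at 37 °C before detection.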
# [4] = Cell Viability - HepG2 (AID 433; calls by dose curve;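 note: potency is the fitted concentration of half-maximal effect; potency for ATP loss meaning cytotoxicity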); settings: qHTS
# How it was run: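 HepG2 cells, 1500 per well, treated 40 hr at 37 °C in complete medium; viability from intracellular ATP by CellTiter-Glo luminescence. Normalized to DMSO and 100 uM tamoxifen; AC50 from Hill fit of qHTS concentration-response.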
# [5] = Cell Viability - MRC5 (AID 434; calls by dose curve;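 note: potency is the fitted concentration of half-maximal effect; potency reflects cytotoxicity seen as loss of intracellular ATP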); settings: MRC5 lung fibroblast viability, qHTS
# How it was run: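 qHTS cytotoxicity in human lung fibroblast MRC5 cells; 40 hr treatment, 37 °C; cellular ATP by luciferase luminescence; DMSO = 0%, 100 uM tamoxifen = 100% inhibition; Hill-fit AC50.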
# [6] = Cell Viability - SK-N-SH (AID 435; calls by dose curve;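 note: potency is the fitted concentration of half-maximal effect; compound exposure lasted 40 h at 37 °C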); settings: SK-N-SH neuroblastoma cell viability qHTS
# How it was run: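 SK-N-SH neuroblastoma cells (1500/well) treated 40 h at 37 °C in complete medium; viability read as cellular ATP by CellTiter-Glo luminescence. Normalized to DMSO and 100 uM tamoxifen; AC50 from Hill fits of qHTS concentration-response.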
# [7] = biological target: Mitogen-activated protein kinase 10 (Mus musculus) (UniProt Q61831); experiment: JNK3 AlphaScreen Assay (AID 530; active = well fitted curve in either direction with a large enough effect, not every such curve was filed as active;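 note: kinase came from lysate of stimulated human HepG2 cells; signal reports phosphorylation of biotinylated GST-cJun 1-79 at Ser73 with 10 µM ATP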); settings: JNK3 lysate, c-Jun phosphorylation; series mostly up to 57.1 µM
# How it was run: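 Room-temperature AlphaScreen kinase assay; pre-activated HepG2 lysate as JNK3 source, biotin-GST-cJun(1-79) substrate, 10 uM ATP, compound 15 min preincubation.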
# [8] = Cell Viability - N2a (AID 540); settings: N2a mouse neuroblastoma cell viability; activity change, negative = cytotoxicity: at 92.2 µM (top of the series); note: nearly all actives have a fitted effect of over 45% in size
# How it was run: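 First, 1500 N2a cells per well incubate 5 hr at 37 °C; next, compounds are added and incubated 40 hr at 37 °C; finally CellTiter-Glo is added and luminescence read after 20 min, with AC50 derived by Hill modeling.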
# [9] = Cell Viability - NIH 3T3 (AID 541); settings: NIH 3T3 cell viability, qHTS; activity change, negative = cytotoxicity: at 92.2 µM (top of the series); note: nearly all actives have a fitted effect of over 25% in size
# How it was run: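 AC50 values reflect concentration-dependent loss of intracellular ATP in NIH 3T3 cells after 40 hr treatment in complete culture medium, quantified by luciferase-based luminescence.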
# [10] = Cell Viability - HUV-EC-C (AID 542); settings: HUV-EC-C endothelial cell viability, qHTS; series mostly up to 92.2 µM; note: nearly all actives have a fitted effect of over 35% in size
# How it was run: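 Decrease in cellular ATP, quantified by luciferase luminescence, reflects toxicity in normal human vascular endothelial HUV-EC-C cells given compound for 40 hr in complete culture medium. Values are AC50s from concentration-response curves.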
# [11] = Cell Viability - H-4-II-E (AID 543); settings: H-4-II-E rat hepatoma viability; series mostly up to 92.2 µM; note: nearly all actives have a fitted effect of over 35% in size
# How it was run: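 Here, cytotoxicity is measured in the rat hepatoma line H-4-II-E as loss of intracellular ATP after 40 hr compound treatment, detected by luciferase luminescence.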
# [12] = Cell Viability - SH-SY5Y (AID 544); settings: SH-SY5Y neuroblastoma cell viability; viability change, negative = cytotoxic: at 92.2 µM (top of the series); note: nearly all actives have a fitted effect of over 55% in size
# How it was run: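 Cytotoxicity is scored as a concentration-dependent fall in intracellular ATP in human SH-SY5Y cells treated 40 hr in complete culture medium. Potency is expressed as AC50 from a Hill equation fit.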
# [13] = Cell Viability - Mesenchymal (AID 546); settings: mesenchymal cells viability, qHTS; series mostly up to 91.7 µM;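 note: cells exposed to compound for 40 hours before reading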
# How it was run: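 AC50 values reflect the drop in intracellular ATP in a human kidney mesenchymal line derived from normal glomeruli. Treatment lasts 40 hr at 37 °C in complete medium, and the signal comes from CellTiter-Glo luminescence.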
# [14] = Cellular Toxicity (caspase-3) HepG2 (AID 654); settings: HepG2 caspase-3 activation, luminescence; series mostly up to 92.2 µM;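 note: cells exposed to compound for 16 hours before reading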
# How it was run: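 qHTS, HepG2, 1500 cells/well, complete medium; cpd 16 h 37 °C; Caspase-Glo 3/7, 20 min RT; lum. Norm: DMSO vs 100 uM tamoxifen; AC50 Hill fit.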
# [15] = Cellular Toxicity (caspase-3) Jurkat (AID 655); settings: Jurkat caspase-3 activation, luminescence; caspase-3 activation: at 92.2 µM (top of the series), DMSO = 0%, tamoxifen = 100%;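 note: cells exposed to compound for 16 h at 37 °C before reading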
# How it was run: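 Jurkat cells (5000/well) in complete medium exposed 16 h at 37 C; caspase-3/7 activity read by Caspase-Glo luminescence after 20 min at room temperature. Normalized to DMSO and 100 uM tamoxifen; AC50 from Hill fits.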
# [16] = Cellular Toxicity (caspase-3) HUV-EC-C (AID 656); settings: HUV-EC-C cells, caspase-3 activation (apoptosis), vehicle = 0, 100 µM tamoxifen = 100%; series mostly up to 92.2 µM
# How it was run: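 HUV-EC-C cells (1000/well) in complete medium, compound-treated 16 h at 37 °C; caspase-3/7 activity read by Caspase-Glo 3/7 luminescence. Normalized to DMSO (basal) and 100 uM tamoxifen (100%); AC50 from Hill-equation concentration-response fits.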
# [17] = Cellular Toxicity (caspase-3) SHSY5Y (AID 657); settings: SH-SY5Y caspase-3 activation, DMSO zero, 10 µM staurosporine = 100%; series mostly up to 91.7 µM
# How it was run: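 SH-SY5Y human neuroblastoma cells, 1500/well, exposed to compound for 16 hours at 37 °C in complete medium. Caspase-3/7 activity read by Caspase-Glo luminescence after 1 hr at room temperature, normalized to DMSO and 10 uM staurosporine; AC50 from Hill fit.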
# [18] = Cellular Toxicity (caspase-3) BJ (AID 658); settings: BJ fibroblasts, luminescence, normalized: DMSO 0%, staurosporine 100%; series mostly up to 91.7 µM
# How it was run: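 Readout: Caspase-Glo 3/7 luminescence increase in BJ cells after 16 hr treatment at 37 °C. Staurosporine and tamoxifen served as positive controls; AC50 values came from Hill modelling of data normalized to DMSO and 10 uM staurosporine.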
# [19] = Cellular Toxicity (caspase-3) MRC-5 (AID 659); settings: MRC-5 cells, luminescence, normalized: DMSO 0%, 10 µM staurosporine 100%; series mostly up to 91.7 µM
# How it was run: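 Concentration-dependent caspase 3/7 activation is measured in human normal lung fibroblasts (MRC-5) following 16-hour treatment. AC50 values come from standard Hill-equation modeling of luminescence normalized to DMSO and 10 uM staurosporine.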
# [20] = Cell Viability - Renal Proximal Tubule (AID 545); settings: renal proximal tubule cells viability, primary cells of rat origin; series mostly up to 91.7 µM; note: nearly all actives have a fitted effect of over 40% in size
# How it was run: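 Rat renal proximal tubule primary cells, 1000/well, exposed to compounds for 40 hr at 37 °C in complete medium; cellular ATP read by CellTiter-Glo luminescence. AC50 from concentration-response fitted with standard Hill equation.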
Compound,Potency [1] [µM],Potency [2] [µM],Potency [3],Potency [4] [µM],Potency [5] [µM],Potency [6] [µM],outcome [7],"activity change, negative = cytotoxicity [8] [%]",Potency [9],Potency [10],Potency [11],Potency [12],Potency [13],Potency [14],caspase-3 activation [15] [%],outcome [16],outcome [17],outcome [18],outcome [19],Potency [20]
COC(=O)CC#N,> 92,> 92,> 92 µM,> 92,> 92,> 92,inactive,-15.8,inactive,inactive,inactive,inactive,inactive,inactive,1.32,inactive,inactive,inactive,inactive,–
CNc1ccccc1,> 92,> 92,> 92 µM,> 92,> 92,> 92,inactive,-12.9,inactive,inactive,inactive,inactive,inactive,inactive,1.08,inactive,inactive,inactive,inactive,–
CC(=O)c1ccccn1,> 92,> 92,> 92 µM,> 92,> 92,> 92,inactive,-1.85,–,inactive,inactive,inactive,inactive,inactive,12.2,inactive,inactive,inactive,inactive,inactive
COCCOC(=O)c1ccccc1C(=O)OCCOC,> 92,> 92,> 92 µM,> 92,> 92,> 92,inactive,4.24,–,inactive,inactive,inactive,inactive,inactive,0.0969,inactive,inactive,inactive,inactive,inactive
CCOc1cccc(N)c1,> 92,> 92,> 92 µM,> 92,> 92,> 92,inactive,4.96,inactive,inactive,inactive,inactive,inactive,inactive,–,inactive,inactive,inactive,inactive,–
Cc1ccccc1C(=O)O,> 92,> 92,> 92 µM,> 92,> 92,> 92,inactive,-16.3,inactive,inactive,inactive,inactive,inactive,–,-1.34,inactive,inactive,inactive,inactive,–
Cc1cc(C2(c3cc(C)c(O)cc3C)OS(=O)(=O)c3ccccc32)c(C)cc1O,> 92,> 92,> 92 µM,> 92,> 92,> 92,inactive,-2.09,inactive,inactive,inactive,inactive,inactive,inactive,2.78,–,inactive,inactive,inactive,–
O=CNc1ccccc1,> 92,> 92,> 92 µM,> 92,> 92,> 92,inactive,5.69,inactive,inactive,inactive,inactive,inactive,inactive,–,inactive,inactive,inactive,inactive,–
O=Cc1c(Cl)cccc1Cl,> 92,> 92,> 92 µM,> 92,> 92,> 92,inactive,-16.5,–,inactive,inactive,inactive,inactive,inactive,3.49,inactive,inactive,inactive,inactive,inactive
CCCOCC(C)O (centres undefined),> 92,> 92,> 92 µM,> 92,> 92,> 92,inactive,-5.54,inactive,inactive,inactive,–,inactive,–,3.45,–,inactive,inactive,inactive,inactive
Cc1ccc2c(c1[N+](=O)[O-])C(=O)c1ccccc1C2=O,> 92,> 92,0.351 µM (active),> 92,> 92,> 92,inactive,3.24,–,inactive,inactive,inactive,inactive,inactive,-1.22,inactive,inactive,inactive,–,inactive
CCNc1cc(O)ccc1C,> 92,> 92,> 92 µM,> 92,> 92,> 92,inactive,4.09,inactive,inactive,inactive,–,inactive,–,–,inactive,inactive,inactive,inactive,inactive
CN(C)CCCCl,> 92,> 92,> 92 µM,> 92,> 92,> 92,inactive,-0.582,inactive,inactive,inactive,inactive,inactive,inactive,1.76,–,inactive,inactive,inactive,–
Nc1c(Cl)cc(Cl)cc1Cl,> 92,> 92,> 92 µM,> 92,> 92,> 92,inactive,-11.7,inactive,inactive,inactive,inactive,inactive,inactive,1.83,inactive,inactive,inactive,–,–
CNc1ccc([N+](=O)[O-])cc1,> 92,> 92,> 92 µM,> 92,> 92,> 92,inactive,-12.7,–,inactive,inactive,inactive,inactive,inactive,-0.0856,inactive,inactive,inactive,inactive,inactive
Nc1nc(CC(=O)O)cs1,> 92,> 92,> 92 µM,> 92,> 92,> 92,inactive,6.3,–,inactive,inactive,inactive,inactive,inactive,0.779,–,inactive,inactive,inactive,inactive
O=C1OC(=O)c2c(Br)c(Br)c(Br)c(Br)c21,> 92,> 92,> 92 µM,> 92,> 92,–,inactive,-3.13,inactive,inactive,inactive,inactive,inactive,–,-0.0657,inactive,inactive,inactive,inactive,inactive
Cc1cc([N+](=O)[O-])ccc1N,> 92,> 92,> 92 µM,> 92,> 92,> 92,–,-8.91,–,inactive,inactive,inactive,inactive,inactive,-1.03,inactive,inactive,inactive,inactive,inactive
NC(=O)NC(N)=O,> 92,> 92,> 92 µM,> 92,> 92,–,inactive,-8.97,inactive,inactive,inactive,inactive,inactive,inactive,–,inactive,inactive,inactive,–,inactive
c1ccc(Nc2ccccc2)cc1,> 92,> 92,> 92 µM,> 92,> 92,> 92,–,-5.87,inactive,inactive,inactive,inactive,inactive,inactive,1.36,inactive,inactive,inactive,inactive,inactive
O=C(O)/C=C/C(=O)O,> 92,> 92,> 92 µM,> 92,> 92,> 92,–,4.39,inactive,inactive,inactive,inactive,inactive,inactive,1.23,inactive,inactive,inactive,inactive,inactive
BrC(Br)C(Br)Br,> 92,> 92,> 92 µM,> 92,> 92,> 92,inactive,7.56,–,inactive,inactive,inactive,inactive,inactive,0.993,–,inactive,inactive,inactive,–
O=[N+]([O-])c1ccc(Cl)cc1Cl,> 92,> 92,> 92 µM,> 92,> 92,> 92,–,10.8,inactive,inactive,inactive,inactive,inactive,inactive,1.63,inactive,inactive,inactive,inactive,inactive
